Where “and” joins values, the source holds several entries; their conditions need not be identical. Identical values can stand only once. Inconclusive results are not listed. The source holds several records for some structures; these can differ, active in one and inactive in another. Calls of active or inactive are those of the source. How the source made its calls, unless noted: active means hit-call score of the fitted dose curve at least 0.9, where 1 is the maximum; inactive means score below 0.9.
Key:
[1] = CCTE_Shafer_MEA_dev_correlation_coefficient_mean: CCTE's Neural Network Formation Assay for Mean Correlation Coefficient, Shafer Lab (AID 2284093);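 on AC50: well mean pairwise spike train correlation integrated as AUC over recording days 5 to 12; potency fitted for loss of correlation relative to DMSO vehicle wells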
Method in brief: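 Spontaneous activity recorded on days 5, 7, 9 and 12 post-plating; pairwise spike correlations are averaged across active electrodes and collapsed to an area-under-curve. Rat cortical cultures are dosed from plating through 12 days, with compound renewed at media changes.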

[2] = BSK_BT_PBMCCytotoxicity: PBMC Cytotoxicity Assessment in the BioMAP Diversity Plus: BT Assay (AID 2284225); conditions: primary human B cells with PBMC;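 further: PBMC viability measured by Alamar Blue dye reduction fluorescence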
Method in brief: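 Primary human co-culture of B cells and PBMC, pre-dosed 1 h then activated with SEB and TSST-1. Cytotoxicity is taken from Alamar Blue dye reduction, added for 6 h at the end of a 90 h incubation.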

[3] = read-out: Secreted IgG (sIgG), gene 3500; assay: BSK_BT_sIgG: BioMAP Diversity Plus: BT Assay for Secreted IgG (sIgG) Biomarker Activity (AID 2284226); conditions: primary human B cells with PBMC
Method in brief: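 Human B cell/PBMC co-culture; compound exposure 24 h; sIgG by ELISA; gain-of-signal fit vs DMSO baseline.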

[4] = BSK_BT_Bcell_Proliferation: Viability Assessment in the BioMAP Diversity Plus: BT Assay for B cell Proliferation (AID 2284227); conditions: primary human B cells with PBMC
Method in brief: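 Human B cells co-cultured with PBMC were dosed with test chemicals and relative cell number was quantified by SRB staining at 72 h. Cells were fixed in 10% TCA, stained with 0.1% SRB and read at 560 nm. Activity was fitted in the positive direction against DMSO.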

[5] = read-out: Interleukin 6 (IL6), IL6 (gene 3569); assay: BSK_BT_xIL6: BioMAP Diversity Plus: BT Assay for Interleukin 6 (IL6) Biomarker Activity (AID 2284228); conditions: primary human B cells with PBMC
Method in brief: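 B cells and peripheral blood mononuclear cells (human primary co-culture) were dosed with chemical, and after 24 h IL-6 released into the medium was measured by Luminex xMAP. Responses were analysed as gain of signal over DMSO control.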

[6] = read-out: Interleukin 17A (IL17A), IL17A (gene 3605); assay: BSK_BT_xIL17A: BioMAP Diversity Plus: BT Assay for Interleukin 17A (IL17A) Biomarker Activity (AID 2284229); conditions: primary human B cells with PBMC
Method in brief: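 Secreted IL-17A was the measured endpoint, read by Luminex xMAP multiplex in supernatants of a human B cell/PBMC co-culture harvested 24 h after chemical dosing. Signal increase relative to DMSO defined activity.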

[7] = read-out: Tumor necrosis factor (Homo sapiens) (UniProt P01375); assay: BSK_BT_xTNFa: BioMAP Diversity Plus: BT Assay for Tumor necrosis factor alpha (TNF-alpha) Biomarker Activity (AID 2284230); conditions: primary human B cells with PBMC
Method in brief: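 B cells with PBMC in co-culture, dosed and sampled at 24 h; secreted TNF-alpha measured by Luminex xMAP bead assay. Activity fitted in the gain direction against DMSO as negative control and baseline.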

[8] = read-out: Vascular cell adhesion molecule 1 (VCAM1), VCAM1 (gene 7412); assay: BSK_MyoF_VCAM1: BioMAP Diversity Plus: MyoF Assay for Vascular cell adhesion molecule 1 (VCAM1) Biomarker Activity (AID 2284231); conditions: primary human lung fibroblasts
Method in brief: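 ELISA read-out of VCAM-1 on human lung fibroblasts 24 h after chemical treatment, with positive-direction curve fitting relative to DMSO controls. Parallel cultures were stained with sulforhodamine B for total protein to flag overt cytotoxicity.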

[9] = read-out: Collagen I, COL1A1 (gene 1277); assay: BSK_MyoF_CollagenI: BioMAP Diversity Plus: MyoF Assay for Collagen I Biomarker Activity (AID 2284238); conditions: primary human lung fibroblasts
Method in brief: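 Lung fibroblasts (human primary) dosed, 24 h; Collagen I by ELISA; positive-direction fit vs DMSO control. Parallel SRB total-protein staining (0.1% SRB, 10% TCA fixation, 560 nm) flags overt cytotoxicity.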

[10] = CCTE_Mundy_HCI_hNP1_Pro_ResponderAvgInten: CCTE's Proliferation Assay in human neuroprogenitor cells, Mundy Lab (AID 2284224; active means hit-call score of the fitted dose curve at least 0.9, where 1 is the maximum;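 further: human neural progenitor cells hNP1 derived from WA09 embryonic stem cells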)
Method in brief: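 Proliferation read as average intensity of BrdU-positive cells, imaged at 26.25 h post-dosing: chemical exposure started after 40–44 h culture, BrdU during final 4 h, paraformaldehyde fixation. Positive-direction fit relative to DMSO.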

Measured: AC50

Tumor necrosis factor (Homo sapiens), sequence (P01375 whole entry, looked up): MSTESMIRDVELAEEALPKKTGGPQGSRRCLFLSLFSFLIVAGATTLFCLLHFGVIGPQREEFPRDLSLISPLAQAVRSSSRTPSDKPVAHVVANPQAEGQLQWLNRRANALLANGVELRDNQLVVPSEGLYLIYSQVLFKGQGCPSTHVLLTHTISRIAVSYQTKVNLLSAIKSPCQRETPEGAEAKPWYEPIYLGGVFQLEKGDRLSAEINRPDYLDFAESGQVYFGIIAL

O=S(=O)(O)CCC(F)(F)C(F)(F)C(F)(F)C(F)(F)F
not listed: [10]
inactive: all other assays above

CCN(CCO)S(=O)(=O)C(F)(F)C(F)(F)C(F)(F)C(F)(F)C(F)(F)C(F)(F)C(F)(F)C(F)(F)F
inactive: [1] | [10] | [2]
active: [3] 16.6 µM | [4] 46.4 µM and 30 µM | [5] 41.8 µM and 46.8 µM | [6] 20.2 µM and 21.2 µM | [7] 21.7 µM and 30 µM | [8] 12.6 µM and 13 µM | [9] 19.9 µM and 20.3 µM

CO[Si](C)(CCC(F)(F)C(F)(F)C(F)(F)C(F)(F)C(F)(F)C(F)(F)F)OC
not listed: [10]
inactive: all other assays above

OC(O)C(F)(F)C(F)(F)F
not listed: [10]
inactive: all other assays above

NC(=O)C(F)(F)C(F)(F)C(F)(F)C(F)(F)C(F)(F)C(F)(F)C(F)(F)F
not listed: [1]
inactive: all other assays above

C=CC(=O)OCCC(F)(F)C(F)(F)C(F)(F)C(F)(F)F
inactive: [8] | [9]
active: [1] 15 µM | [2] 37.8 µM and 25.8 µM | [3] 36.7 µM and 44.9 µM | [4] 45.3 µM and 46.6 µM | [5] 39.6 µM and 35.5 µM | [6] 33.5 µM and 10.7 µM | [7] 38.4 µM and 30 µM | [8] 21 µM

O=S(=O)(Cl)C(F)(F)C(F)(F)C(F)(F)C(F)(F)C(F)(F)C(F)(F)C(F)(F)C(F)(F)F
active: [2] 8.8 µM and 16.2 µM | [7] 15.9 µM
inactive: [3] | [4] | [5] | [6] | [7] | [8] | [9]

NC(O)(C(F)(F)F)C(F)(F)F
not listed: [10]
inactive: all other assays above
